The results in this text go back to PubChem BioAssay AID1259343 (VanderVen Lab, College of Veterinary Medicine, Cornell …, 2017).

SMILES strings stand for the structures. Out of some 6,200 compounds screened, about 2,900 (47%) were called active. The set was probably picked from earlier hits. The list shows a part of the results. Unmarked numbers belong to inactive results. Rule as the data show it: active = inhibition above about 50%; inactive = the rest.

This test in a line: Mycobacterium tuberculosis growth inhibition, primary screen (AID 1259343). Particulars: inhibition: at 10 µM, active compounds read high; outcome: 10 uM.
As a reminder, the inhibition is the drop in the measured response relative to a control, in per cent. As for `Nc1ccc(-c2nc3cc(Cl)ccc3o2)cc1`, the inhibition was 90.3% (active).

`S=c1[nH]nc(COc2ccccc2Cl)o1`: the inhibition is -28.9%.

Turning to `O=S(=O)(c1ccc(Cl)s1)N1CCCc2cccc(O)c21`, the inhibition was 43.4%.

On to `O=C(C=Cc1ccc(Br)o1)NC1CCCCCC1`, for which the inhibition is 89.5% (active).

Take `CCn1c(SCC(=O)Nc2ccc(I)cc2)nnc1-c1ccco1`: the inhibition was 10.3%.

Regarding `CC(Cc1ccco1)NC(=O)c1cc2c(s1)CCC2` (stereo unspecified), the inhibition is 93.1% (active).

With `O=C(NC1CCCCCC1)c1ccco1`, the inhibition was 55.1% (active).

With `NC(=O)CSc1nnc(SCc2ccc(Cl)c(Cl)c2)s1`, the inhibition was 24.1%.

With `Cc1ccc(-c2nc(-c3ccc(Br)cc3)no2)cc1`, the inhibition is 11.5%.

Take `CC1NC(=S)N(c2cccc(Oc3ccncc3)c2)C1=O` (stereo unspecified): the inhibition is 11.8%.

For `CCc1cc(=O)[nH]c(-n2nc(C)cc2NC(=O)C2c3ccccc3Oc3ccccc32)n1`, the inhibition is 101% (active).

On to `O=[N+]([O-])c1ccc(Oc2ccc(-c3ccccc3)cc2)cc1`, for which the inhibition was -41%.

Regarding `CC(C)c1cc(=O)[nH]c(-n2nc(-c3cccs3)cc2NC(=O)c2cccs2)n1`, the inhibition was 99.1% (active).

Regarding `Cc1ccc(Nc2nnc(SCC(C)C)s2)cc1`, the inhibition was 94.1% (active).

On to `Cc1ccsc1C=NNc1ncnc2sc(C)c(C)c12`, for which the inhibition is 66.9% (active).

For `OC(C#CCC(O)c1ccccc1)c1ccccc1` (stereo unspecified), the inhibition is 101% (active).

On to `CC1CC(=O)NN1C(=O)/C=C/c1cn(-c2ccccc2)nc1-c1ccccc1` (stereo unspecified), for which the inhibition was 38.7%.

Consider `C/C=C/c1cc(C(=O)Nc2nc(C)cs2)cc(OC)c1OC`, for which the inhibition was 57.2% (active).

On to `Cc1ccc(OP(N)(=O)Oc2ccc(C)cc2)cc1`, for which the inhibition was -4.77%.

Regarding `COc1cccc(-c2cc(C(=O)O)n3nc(-c4ccccc4)cc3n2)c1`, the inhibition is 104% (active).

Take `Cc1ccc(NC(=O)NCCc2csc(C(C)C)n2)c(Cl)c1`: the inhibition is 25.8%.

For `CSc1cccc(NC(=O)c2cc(=O)c(OCc3ccc(F)cc3)c[nH]2)c1`, the inhibition is 85.5% (active).

For `CC(=O)c1cccc(CN2CCC(C(=O)Nc3cccc(-c4cccc(F)c4)c3)CC2)c1`, the inhibition is 69% (active).

On to `O=C(O)C1C2C=CC(O2)C1C(=O)NCc1ccccc1Cl` (stereo unspecified), for which the inhibition was 23.3%.

In the case of `CCCc1cc(C(=O)N2C[C@H]3CC=C(C)C[C@H]3C2)ccn1`, the inhibition was 76% (active).

Take `CN1CCc2c(sc(NC(=O)CS(=O)(=O)c3ccccc3)c2-c2nc3ccccc3s2)C1`: the inhibition is 25.4%.

With `O=C(Nc1cccc(-c2cccc(F)c2)c1)C1CCN(Cc2cccs2)CC1`, the inhibition is 36.5%.

As for `O=c1[nH]nc2nc(N3CCCCC3)nc(N3CCCCC3)n12`, the inhibition was 18.9%.

As for `CC1(Oc2ccccc2-c2ccno2)CCN(Cc2ccc(-c3ccccc3)o2)C1` (stereo unspecified), the inhibition is 25.5%.

On to `C=Cc1ccc(Cn2c(C)c(C(=O)Nc3ccc(OC)c(OC)c3)sc2=O)cc1`, for which the inhibition is -5.14%.

`Clc1ccccc1CSCc1csc(Cc2ccc3c(c2)OCO3)n1`: the inhibition is 11.8%.

As for `O=C(Nc1ccc(-n2cccn2)cc1)C1CCN(Cc2ccccn2)CC1`, the inhibition was 90.4% (active).

Consider `CC(C)CNc1nn2cc(C(C)(C)C)nc2s1`, for which the inhibition was 43.8%.

Take `Cc1nn(CC(C)C)c2sc(C(=O)NCC3CC3)cc12`: the inhibition was 3.65%.

As for `Cc1ccc(NC(=O)N(C)Cc2ccccc2F)cc1Cl`, the inhibition is 4.94%.

Consider `COc1ccc(C2(C(=O)Nc3nc(C)c(C)s3)CCCCC2)cc1`, for which the inhibition is 91.6% (active).

Turning to `N=C1c2ccccc2CN1c1ccc(OC(F)(F)C(F)F)cc1`, the inhibition is 64.2% (active).

Regarding `CCc1ccc(CN(C)Cc2nc(Cc3ccccc3F)no2)cc1`, the inhibition was 71% (active).

On to `O=C(CSC1=NCCS1)N1c2ccccc2Sc2ccccc21`, for which the inhibition was 27.6%.

On to `CC(C)CCNCC(O)CON=C1c2ccccc2-c2ccccc21` (stereo unspecified), for which the inhibition is 84.8% (active).

In the case of `CC(C)CN(CCC(=O)O)c1nc(-c2ccccc2Cl)nc2ccccc12`, the inhibition is 37.1%.

In the case of `O=C(Nc1ccc(Oc2ccccc2)nc1)C1CCN(C(=O)C2=CCCC2)CC1`, the inhibition was 44%.

As for `C=Cc1ccc(CSc2nncn3c2cc2occc23)cc1`, the inhibition was 31.6%.

As for `O=C1CC(c2ccc(Br)s2)c2cnn(C3CCCC3)c2N1` (stereo unspecified), the inhibition was 31.2%.

Turning to `O=C(O)c1oc2ccc(Cl)cc2c1-n1cccc1`, the inhibition was 90.5% (active).

As for `CC(C)c1ccc(C2NC(=O)C(O)=C2C(=O)c2cccs2)cc1` (stereo unspecified), the inhibition was 29%.

As to `O=[N+]([O-])c1cc(Br)c(O)c(Br)c1`, the inhibition was 98.7% (active).

With `Cc1csc(C(C#N)=Cc2cccc(O)c2)n1`, the inhibition is 88.7% (active).

`N#Cc1nc(NC(=O)C2CC2c2ccc(Br)cc2)[nH]c1C#N` (stereo unspecified): the inhibition was 81.5% (active).

Take `CC(C)COc1ccc(NC(=O)C2CC2c2cnn(C)c2)cc1Cl` (stereo unspecified): the inhibition is -6.2%.

On to `COc1ccc(C(=O)N2CCCC(C(=O)c3ccc(-c4ccccc4)c(F)c3)C2)o1` (stereo unspecified), for which the inhibition entry was “inactive”.

`CCc1c(C)nc(-n2nc(C)cc2NC(=O)Cc2ccc([N+](=O)[O-])cc2)[nH]c1=O`: the inhibition is 78.5% (active).

As to `CCOc1ccc(C(=O)Nc2cc(C)nn2-c2nc(C)c(CC)c(=O)[nH]2)cc1OCC`, the inhibition is -21.9%.

As to `O=C(NCc1ccc(Cl)cc1)c1cncn1-c1ccc(-c2ccc(F)c(F)c2)cc1`, the inhibition is -2.19%.

With `Clc1ccc(NN=C2CCN(Cc3ccccc3)CC2)cc1`, the inhibition is 94.7% (active).

As to `CC(NC(=O)c1ccc(Oc2ccccc2)cc1)C1CCCO1` (stereo unspecified), the inhibition was 92.8% (active).

As to `O=C(Nc1ccc(Oc2ccccc2F)cc1)C1CCN(C(=O)C2CCCO2)CC1` (stereo unspecified), the inhibition result is “inactive”.

For the compound `COc1ccc(Cl)cc1C(=O)Nc1cc(C)nn1-c1nc(C)c(C)c(=O)[nH]1`, the inhibition was 100% (active).

`O=C(Nc1nnc(-c2ccc3c(c2)CCCC3)o1)c1ccc([N+](=O)[O-])s1`: the inhibition was 101% (active).

Take `COc1cc(NC(=O)c2ccc(Cl)s2)cc(OC)c1`: the inhibition is 3.54%.

Turning to `COc1ccc(Cl)cc1CN(C)C(=O)Nc1ccc(F)cc1F`, the inhibition was -16.8%.

Consider `Clc1cc(Br)ccc1Oc1ncnc2sccc12`, for which the inhibition was 70.4% (active).

Take `Cn1cc(C(=O)Nc2cccc(C(F)(F)F)c2)c2[nH]c(=O)n(-c3ccc(F)cc3)c(=O)c21`: the inhibition was 24.6%.

Regarding `CCOC(=O)Cc1csc(NC(=S)NC(=O)c2cccs2)n1`, the inhibition was 88% (active).

Regarding `CC(NC(=O)C1=NNC(=O)CC1)C12CC3CC(CC(C3)C1)C2` (stereo unspecified), the inhibition is 68% (active).

`COc1ccc(NC(=O)c2sc(=O)n(Cc3cccc(F)c3)c2C)cc1`: the inhibition is 60.5% (active).

As for `FC(F)Oc1ccc(NC(=S)Nc2ccc3c(c2)OCCO3)cc1`, the inhibition is 85.3% (active).

For `O=C1NC(=S)C(=Cc2ccc(-c3ccc(F)cc3)o2)S1`, the inhibition is 97.6% (active).

As to `O=C(c1ccccc1)n1sc(=O)c2ccccc21`, the inhibition was 61.1% (active).

As for `Nc1ncc(Cc2ccc(F)c(Cl)c2)s1`, the inhibition is -17.6%.

As to `COC(=O)C1=C(NC(=O)c2cccs2)CCS1`, the inhibition is -17.8%.

For the compound `Cc1csc2nc(O)c(C(=O)NCCc3ccccc3)c(=O)n12`, the inhibition was 82.8% (active).

Consider `CC(=O)c1cc(CN2CCCC(C(=O)Nc3ccc(-c4cscn4)cc3)C2)cs1` (stereo unspecified), for which the inhibition is 70.9% (active).

For `CCCCN1CCC(COC(=O)c2cc(Cl)c(N)c3c2OCCO3)CC1`, the inhibition was 98.9% (active).

`Cc1cccc(OCCCn2c(=O)oc3ccccc32)c1`: the inhibition is -23.7%.

For `CCCOc1ccc(F)cc1-c1cc(C(=O)NC2CCCCC2)[nH]n1`, the inhibition is 28%.

As for `CCCCCCc1ccc(C(=O)N2CCSC2c2ccncc2)cc1` (stereo unspecified), the inhibition is 95.1% (active).

Turning to `CCn1cc(CNC(=O)CCc2nnc(CCC3CCCCC3)o2)cn1`, the inhibition is 76.4% (active).

`c1ccc(CC[P+](c2ccccc2)(c2ccccc2)c2ccccc2)cc1`: the inhibition is 62.6% (active).

As for `COc1ccc2cc(-c3[nH]ncc3CNC(C)Cc3cccs3)ccc2c1` (stereo unspecified), the inhibition was 50.1% (active).

Consider `N#Cc1cccc(NC(=O)c2cc(Cl)c3c(c2)OCCCO3)c1`, for which the inhibition was 56.4% (active).

`CCOC(=O)C1=C(C)N(c2ccc3c(c2)OCCO3)C(=S)NC1c1cccc(F)c1` (stereo unspecified): the inhibition is 1.48%.

Turning to `Cc1cc(=O)[nH]c(-n2nc(C)cc2NC(=O)C(C)Oc2ccccc2)n1` (stereo unspecified), the inhibition was 99.8% (active).

`O=C(c1ccc(Cl)cc1)c1c(O)cc(-c2ccc(Cl)cc2)oc1=O`: the inhibition is 84% (active).

As to `CN(Cc1ccc(F)cc1)Cc1nc(Cc2ccccc2Cl)no1`, the inhibition was 89.3% (active).

In the case of `COC(=O)Cc1ccc(C(=O)CCl)s1`, the inhibition was 92.5% (active).

Turning to `Clc1ccc(NN=Cc2ccccn2)cc1Cl`, the inhibition was 14.1%.

Turning to `O=S(=O)(C1=Cc2ccccc2CC1)N1CCC2CCCCC2C1` (stereo unspecified), the inhibition is 21.1%.

Regarding `CC1CCC(N(C(=O)Nc2nccs2)C2CC2)CC1` (stereo unspecified), the inhibition was 53.1% (active).

Take `CC(C)(C)c1nc(COc2cccc3c2CCCC3O)no1` (stereo unspecified): the inhibition was 5.49%.

As for `NC(=O)c1ccc(-c2nc(-c3ccc4c(c3)OCCO4)c(-c3ccccn3)[nH]2)cc1`, the inhibition was 40.2%.

With `CCc1c(C)nc(-n2nc(C)cc2NC(=O)Cc2ccc(OC)c(OC)c2)[nH]c1=O`, the inhibition was 101% (active).

Take `O=C(NS(=O)(=O)c1ccc2c(c1)OCCCO2)c1ccc(F)cc1`: the inhibition was -7.16%.

On to `CN(Cc1nc2ccccc2c(=O)[nH]1)C(=O)c1cccc(Cl)c1Cl`, for which the inhibition was 44.4%.

`CSC(Nc1ccc(Br)cc1)=C(C#N)C#N`: the inhibition is 101% (active).

With `O=C(Nc1ccc(Cl)c(Cl)c1)Nc1ccc(I)cc1F`, the inhibition was -10.8%.

Take `CS(=O)(=O)Nc1cc(Cl)ccc1Sc1ccc(F)cc1`: the inhibition was 76.2% (active).

Turning to `O=C(Nc1ccccc1Cl)c1csc2c1CCCC2`, the inhibition is 50%.

Turning to `N#CC(=Cc1ccc(O)cc1)c1ccc([N+](=O)[O-])cc1`, the inhibition was 27.9%.

For the compound `CN=c1scc(-c2ccc(F)cc2)n1N=C(C)c1ccncc1`, the inhibition was 18.1%.

On to `COc1ccc(-c2cnnc(NCCC3=CCCCC3)n2)c(OC)c1`, for which the inhibition entry is “inactive”.
